{"source": "PubChem BioAssay (NCATS)", "note": "Records with an inconclusive call do not appear. Entries that show only a call come without a potency. Activity calls are given as the source filed them. The call rests on the fitted dose curve; in most records, active means well fitted inhibition curve with a large enough effect; inconclusive means small, poorly fitted or top-dose-only effect; inactive means flat fitted curve, though single readings scatter. *1 amine or outer side, *2 acyl side, *3 side chain or, on linkers, in order; H or OH if unused. Where a SMILES comes first, the peptide text is derived from it. Bridges are numbered along the chain shown (N, C = ends). [ ]: non-standard residue; d: D form. The star is where a group is joined. ξ: configuration not given here. ξhTyr(3S-OH,4S-OH,3'-OSO3H) = NC(C(=O)O)[C@H](O)[C@@H](O)c1ccc(O)c(OS(=O)(=O)O)c1; Orn(4R-OH,5R-OH) = O=C([C@H](C[C@@H](O)[C@@H](O)N[*:3])N[*:1])[*:2]; X2 = CCCCCOc1ccc(-c2cc(-c3ccc(C(=O)*)cc3)no2)cc1; X3 = C[C@H]1CN([*:1])C(C(=O)[*:2])[C@H]1O; ξGln(3R-OH) = NC(=O)C[C@@H](O)C(N)C(=O)O; ξPro(4R-OH) = O=C(O)C1C[C@@H](O)CN1; ξThr(3R) = C[C@@H](O)C(N)C(=O)O", "data": [{"target": "Glutathione peroxidase 1 (Homo sapiens) (UniProt P07203)", "sequence (P07203 whole entry, looked up)": "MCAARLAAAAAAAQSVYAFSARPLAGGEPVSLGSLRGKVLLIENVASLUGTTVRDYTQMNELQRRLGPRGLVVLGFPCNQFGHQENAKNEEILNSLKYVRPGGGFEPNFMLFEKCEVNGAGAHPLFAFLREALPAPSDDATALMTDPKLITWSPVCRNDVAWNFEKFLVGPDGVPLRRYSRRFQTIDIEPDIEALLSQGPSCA", "assay": "Primary qHTS Assay for Inhibitors of Recombinant Selenoprotein Glutathione Peroxidase 1 (GPX1) (AID 1845191); further: nearly all actives have a fitted effect of over 65% in size", "settings": "recombinant GPX1, GR-coupled NADPH fluorescence, 15 min; series mostly up to 27.7 µM", "excerpt": "Assay Provider: Elias S.J. Arner MD PhD.\nDepartment of Medical Biochemistry and Biophysics\nKarolinska Institutet, Solna, Stockholm, Sweden\nSelenoprotein glutathione peroxidases (GPX), like the ubiquitously expressed GPX1 and the ferroptosis modulator GPX4, enact their antioxidant activities by reducing hydroperoxides using glutathione. […] GPX1 and GPX4 inhibitors have thus shown promise as anti-cancer agents. Existing inhibitors are often promiscuous, or modulate GPX activity only indirectly, so novel direct inhibitors identified through screening against GPX1 and GPX4 could be valuable. Here, we developed optimized glutathione reductase (GR)-coupled GPX assays for the biochemical high-throughput screen (HTS) of almost 12,000 compounds with known mechanisms of action. Initial hits were triaged using a GR counter-screen, assessed for isoform specificity using a separate GPX2 assay, and were assessed for general selenocysteine-targeting activity using a thioredoxin reductase (TXNRD1) assay. With this suite of assays, we identified novel GPX1/GPX2- and GPX4-specific inhibitors and can here present a validated pipeline for future discovery research for selenoprotein-targeting agents.\nSEQUENCE No. (e.g., 1, 2, 3, etc.); […] (e.g., Cells, Incubation, Reagent, etc.); VALUE; DESCRIPTION.\n1; Reagent 1; 3 uL; GPx1 enzyme or no enzyme control in 1536-well, black, solid Greiner assay plate.\n2; Compound; 25 nL; Kalypsis pin tool (Wako USA) equipped with a 1536-well pin head.\n3; Incubation; 30 min; room temperature.\n4; Reagent 2; 1 uL; 10 nM GPX1, 1 mM GSH, 0.5 mM CHP, 0.5 mM NADPH, 100 nM GR, 0.01% BSA substrate\n5; Detection; Fluorescence; ViewLux microplate reader, excitation 340 nm and emission 450 nm.\n6; Incubation; 15 min; room temperature.\n7; Detection; Fluorescence; ViewLux microplate reader, excitation 340 nm and emission 450 nm.\nNOTES (numbers refer to Sequence numbers above)\n1. 3 uL of 16.66 nM GPX1 and 0.016% BSA in assay buffer (50 mM Tris-HCl, 2 mM EDTA (pH 7.5), 150 mM NaCl) was added to columns 3-48 of 1536-well assay plates using a BioRAPTR Flying Reagent Dispenser (Let's Go Robotics (LGR), Carlsbad, CA). A no-enzyme control (0.01% BSA in TES assay buffer) was added to columns 1-2.\n2. 25 nL of test compounds and DMSO controls were added to each well with a pin tool (Kalypsys).\n3. The assay plates were incubated for 30 minutes at room temperature.\n4. 1 uL of master mix (500 nM glutathione reductase (GR), 5 mM reduced glutathione (GSH), 2.5 mM NADPH in assay buffer) was added. 1 uL of cumene hydroperoxide (CHP) ([2.5 mM] in 50% EtOH) was then added within 5 minutes to initiate the reaction. Final concentrations were: 10 nM GPX1, 1 mM GSH, 0.5 mM CHP, 0.5 mM NADPH, 100 nM GR, 0.01% BSA.\n5. Initial fluorescence readout (t=0) at 340/450 nm was measured using a ViewLux multimodal detector (PerkinElmer, Waltham, MA).\n7. Endpoint fluorescence readout (t=15) at 340/450 nm was measured 15 min after room temperature incubation.", "values": [{"smiles": "COCC1OC(OC(C)(C)C2CCC3(C)C=C(C4CCC5C4(C)CC(O)C4OC(C(C)(C)O)CCC45C)CCC3O2)C(NC(C)=O)C(O)C1O", "note": "(stereo not given)", "Potency": "inactive"}, {"smiles": "CC1=C2C(=O)C=C(CO[C@@H]3O[C@H](CO)[C@@H](O)[C@H](O)[C@H]3O)[C@@H]2[C@H]2OC(=O)[C@H](C)[C@@H]2[C@@H](O)C1", "Potency": "inactive"}, {"smiles": "CC1OC(O[C@@H]2[C@H](O)[C@@H](OC3OC(CO)C(O)C(O)C3O)[C@H](OC(=O)[C@]34CCC(C)(C)C[C@H]3C3=CCC5[C@@]6(C)CC[C@H](O[C@@H]7O[C@H](C(=O)O)[C@@H](O)[C@H](O[C@@H]8OC[C@@H](O)[C@H](O)[C@H]8O)[C@H]7O[C@@H]7O[C@H](CO)[C@H](O)[C@H](O)[C@H]7O)[C@@](C)(C=O)C6CC[C@@]5(C)[C@]3(C)C[C@H]4O)O[C@@H]2C)C(O)C(O)C1OC1OCC(O)C(O)C1O", "note": "(stereo not given in full)", "Potency": "inactive"}, {"smiles": "CC(/C=C/C=C(\\C)C(=O)O[C@@H]1O[C@H](CO[C@@H]2O[C@H](CO)[C@@H](O)[C@H](O)[C@H]2O)[C@@H](O)[C@H](O)[C@H]1O)=C\\C=C\\C=C(C)\\C=C\\C=C(/C)C(=O)O[C@@H]1C[C@](O)(C(=O)O)C[C@@H](O)[C@H]1OC(=O)/C=C/c1ccc(O)c(O)c1", "Potency": "inactive"}, {"smiles": "O=C(O[C@@H]1O[C@H](CO)[C@@H](O)[C@H](O)[C@H]1O)c1ccccc1", "Potency": "inactive"}, {"smiles": "O=C(C[C@@H]1C(C(=O)O)=CO[C@@H](O[C@@H]2O[C@H](CO)[C@@H](O)[C@H](O)[C@H]2O)/C1=C\\CO)OCCc1ccc(O)c(O)c1", "Potency": "inactive"}, {"smiles": "C[C@H]1[C@H](C)C[C@@H](C(=O)O)C2CC[C@]3(C)C(=CC[C@@H]4[C@@]5(C)CC[C@H](O)C(C)(C)[C@@H]5CC[C@]43C)[C@@H]21", "note": "(stereo not given in full)", "Potency": "inactive"}, {"smiles": "CC1(O)CC(O)C2C(C(=O)O)=COC(OC3OC(CO)C(O)C(O)C3OC(=O)/C=C/c3ccc(O)cc3)C21", "note": "(stereo not given)", "Potency": "inactive"}, {"smiles": "CC(C)(O)C1CC=C(C(=O)OC[C@H]2O[C@@H](Oc3cc(C(=O)O)cc(O)c3O)[C@H](O)[C@@H](O)[C@@H]2O)CC1", "note": "(stereo not given in full)", "Potency": "inactive"}, {"smiles": "C=C1C(O)C(OC(=O)c2ccccc2)C2C(C)(C(=O)O)CCCC2(C)C1CC/C(C)=C\\CO", "note": "(stereo not given)", "Potency": "inactive"}, {"smiles": "C/C=C1/[C@H](O[C@@H]2O[C@H](CO)[C@@H](O)[C@H](O)[C@H]2O)OC=C(C(=O)OC)[C@H]1CC(=O)OCCc1ccc(O)c(O)c1", "Potency": "inactive"}, {"smiles": "CC1(C)CCC2(C(=O)O)CCC3(C)C(=CCC4C5(C)CCC(O)C(C)(CO)C5C(O)CC43C)C2C1", "note": "(stereo not given)", "Potency": "inactive"}, {"smiles": "CC1C2=CC(=O)OC2(O)CC2C1C(OC(=O)c1ccccc1)C(OC(=O)c1ccccc1)C1(O)C2(C)CCC(O)C1(C)C(=O)O", "note": "(stereo not given)", "Potency": "inactive"}, {"smiles": "CC1(CO)CC(O)C2(C)CCC3(C)C(=CCC4C5(C=O)CCC(OC6OC(C(=O)O)C(O)C(O)C6OC6OC(C(=O)O)C(O)C(O)C6O)C(C)(C)C5CCC43C)C2C1", "note": "(stereo not given)", "Potency": "inactive"}, {"smiles": "C=C1C(=O)OC[C@H]2C(C(=O)O)=CC3CC(C)(C)C[C@@]132", "note": "(stereo not given in full)", "Potency": "inactive"}, {"smiles": "NC[C@H]1CCC[C@@H](CNC(=O)[C@@H](Cc2c[nH]c3ccccc23)NC(=O)N2CCC3(C=Cc4ccccc43)CC2)C1", "Potency": "inactive"}, {"smiles": "CCN(CCN(C)C)C(=O)CNCc1cc(C(N)=O)ccn1", "Potency": "inactive"}, {"smiles": "COc1c2c(c(C)c3c1C(=O)OC3)OC1(C)CC(O)C34OC(OC)(CCC3(C)C1C2)OC4(C)CO", "note": "(stereo not given)", "Potency": "inactive"}, {"smiles": "CC1C2=CC(=O)OC2(O)CC2C1C(O)CC1C(C)(CO)CCCC21C", "note": "(stereo not given)", "Potency": "inactive"}, {"smiles": "C=C[C@H]1[C@H](O[C@@H]2O[C@H](CO)[C@@H](O)[C@H](O)[C@H]2O)OC=C(C(=O)OC)[C@H]1CCO", "Potency": "inactive"}, {"smiles": "Cc1cc(OCCN2CCOCC2)nn1-c1ccc2ccccc2c1", "Potency": "inactive"}, {"smiles": "CC1OC(OC2CCC3(C)C(CCC4(C)C3C=CC35OCC6(CCC(C)(C)CC63)CCC45C)C2(C)CO)C(OC2OC(CO)C(O)C(O)C2O)C(O)C1OC1OC(CO)C(O)C(O)C1O", "note": "(stereo not given)", "Potency": "inactive"}, {"smiles": "C[C@@]1(C(=O)O)CCC[C@@]2(C)C3=CC[C@H]4C[C@@]3(CC[C@H]12)CC4(O)CO", "note": "(stereo not given in full)", "Potency": "inactive"}, {"smiles": "CCCCCOc1ccc(-c2cc(-c3ccc(C(=O)N[C@H]4C[C@@H](O)[C@@H](O)NC(=O)C5[C@@H](O)[C@@H](C)CN5C(=O)C([C@H](O)CC(N)=O)NC(=O)C([C@H](O)[C@@H](O)c5ccc(O)c(OS(=O)(=O)O)c5)NC(=O)C5C[C@@H](O)CN5C(=O)C([C@@H](C)O)NC4=O)cc3)no2)cc1", "note": "(stereo partly drawn) (X2-[Orn(4R-OH,5R-OH)][ξThr(3R)][ξPro(4R-OH)][ξhTyr(3S-OH,4S-OH,3'-OSO3H)][ξGln(3R-OH)][X3]; lactam 1-C)", "Potency": "inactive"}, {"smiles": "CSCC1OC(n2cnc3c(=O)[nH]cnc32)C(O)C1O", "note": "(stereo not given)", "Potency": "inactive"}, {"smiles": "CC1(O)CCC2C(C3C1CCC3(C)O)C2(C)C", "note": "(stereo not given)", "Potency": "inactive"}, {"smiles": "CC(=O)OCC1=C[C@@H]2OC(=O)C3=CO[C@@H](O[C@@H]4O[C@H](CO)[C@@H](O)[C@H](O)[C@H]4O)[C@H]1[C@@H]32", "Potency": "inactive"}, {"smiles": "COC1OC(O)C2(CCC3(O2)C(C)CC2OC(=O)C4(C)CCCC3(C)C24)C1O", "note": "(stereo not given)", "Potency": "inactive"}, {"smiles": "CN[C@H](CNC(=O)N1CCC[C@@H]([C@@H](OCCNC(=O)OC)c2cccc(Cl)c2)C1)C[C@H]1CCCOC1", "Potency": "inactive"}, {"smiles": "N#Cc1cccc(-c2c[nH]c3ncnc(N4CCOCC4)c23)c1", "Potency": "inactive"}, {"smiles": "C[C@H]1[C@@H](O)[C@H](O)C2[C@]3(C)C([C@@H](O)[C@H]4OC(=O)[C@@H]1[C@@]24C)[C@](C)(O)C=C[C@H]3O[C@@H]1O[C@H](CO)[C@@H](O)[C@H](O)[C@H]1O", "note": "(stereo not given in full)", "Potency": "inactive"}, {"smiles": "CC1(C)C2CCC1(C)C(OC(=O)C(O)(CC(=O)O)CC(=O)O)C2", "note": "(stereo not given)", "Potency": "inactive"}, {"smiles": "CCC[C@H](N[C@@H](C)C(=O)N1[C@H](C(=O)O)C[C@@H]2CCCC[C@@H]21)C(=O)O", "Potency": "inactive"}, {"smiles": "OC[C@H]1O[C@@H](Oc2cc(O)cc(-c3cc4ccc(O[C@@H]5O[C@H](CO)[C@@H](O)[C@H](O)[C@H]5O)cc4o3)c2)[C@H](O)[C@@H](O)[C@@H]1O", "Potency": "inactive"}, {"smiles": "C=C1[C@H](OC(C)=O)[C@H]2[C@@H](OC(C)=O)C(C)C[C@]2(OC(C)=O)C(=O)[C@H](C)/C=C/C(C)(C)C(=O)[C@H](OC(=O)C(C)C)[C@H]1OC(C)=O", "note": "(stereo not given in full)", "Potency": "inactive"}, {"smiles": "Cn1cc(CCn2cnc(-c3cnn(C)c3)c2-c2ccc(C#N)cc2)cn1", "Potency": "inactive"}, {"smiles": "C=C1CC2C3(C)C(O)CC(=O)C(C)(C)C3C(O)C(OC(C)=O)C2(C)C2C(=O)OC(C)(C(=O)OC)C(=O)C12C", "note": "(stereo not given)", "Potency": "inactive"}, {"smiles": "CC(=O)OCC1OC(O[C@H]2CC[C@@]3(C)C(CC[C@]4(C)C3CC=C3[C@@H]5CC(C)(C)CC[C@]5(C(=O)O)CC[C@]34C)[C@]2(C)CO)C(O)C(O)C1OC1OC(C)C(O)C(OC2OCC(O)C(O)C2O)C1O", "note": "(stereo not given in full)", "Potency": "inactive"}, {"smiles": "O=S(=O)(O)c1ccc(Nc2ncnc3c2ncn3[C@@H]2O[C@H](CO)[C@@H](O)[C@H]2O)cc1", "Potency": "inactive"}, {"smiles": "C[C@]12CCC[C@](C)(C(=O)O)C1[C@@H](O)[C@@H](O)C13CC(CCC12)C(CO)(O[C@@H]1O[C@H](CO)[C@@H](O)[C@H](O)[C@H]1O)C3", "note": "(stereo not given in full)", "Potency": "inactive"}]}]}
